# The campaign covered roughly 39,000 compounds. About 3,300 (8.5%) were called active. The sample holds actives, similar compounds and a random draw of the others, so the mix is not that of the screen.
# System: HepG2
# Test: cytotoxicity call (relative viability < 0.9)
# Details: 10 µM
row,SMILES,cytotoxicity call
1,COc1ccc(-c2oc3cc(O[C@@H]4O[C@@H](C)[C@H](O)[C@@H](O)[C@H]4O)cc(O)c3c(=O)c2O[C@@H]2O[C@H](CO)[C@@H](O)[C@H](O)[C@H]2O)cc1,inactive
2,C[C@H]1CN([C@@H](C)CO)S(=O)(=O)c2ccc(C#CC3CC3)cc2O[C@@H]1CN(C)Cc1cccc(F)c1,inactive
3,C[C@H](CO)N1C[C@H](C)[C@H](CN(C)Cc2ccccc2)OCCCC[C@H](C)Oc2ccc(NS(=O)(=O)c3ccc(F)cc3)cc2C1=O,inactive
4,C[C@@H]1CN([C@@H](C)CO)S(=O)(=O)c2ccc(-c3ccc(C(=O)N(C)C)cc3)cc2O[C@H]1CN(C)C(=O)C1CC1,inactive
5,C[C@H]1CN([C@@H](C)CO)C(=O)Cc2cc(NC(=O)Nc3ccccc3)ccc2O[C@H]1CN(C)Cc1ccc(C(=O)Nc2ccccc2N)cc1,inactive
6,C[C@@H]1CCCCO[C@H](CN(C)C(=O)Nc2cccc3ccccc23)[C@@H](C)CN([C@@H](C)CO)C(=O)c2cc(NS(=O)(=O)c3ccccc3)ccc2O1,inactive
7,C[C@@H]1CCCCO[C@@H](CN(C)S(=O)(=O)c2ccc(Cl)cc2)[C@@H](C)CN([C@@H](C)CO)C(=O)c2cc(NC(=O)NC3CCCCC3)ccc2O1,active
8,COc1ccc(NC(=O)Nc2ccc3c(c2)C(=O)N([C@H](C)CO)C[C@@H](C)[C@H](CN(C)C(=O)Nc2ccc(C(F)(F)F)cc2)OCCCC[C@@H](C)O3)cc1,inactive
9,COc1ccc(S(=O)(=O)Nc2ccc3c(c2)C(=O)N([C@H](C)CO)C[C@H](C)[C@H](CN(C)Cc2ccccc2)OCCCC[C@@H](C)O3)cc1,inactive
10,C[C@H]1CN([C@@H](C)CO)S(=O)(=O)c2ccc(C#Cc3ccncc3)cc2O[C@H]1CN(C)S(=O)(=O)c1ccc(F)cc1,active
11,C[C@@H]1CN([C@H](C)CO)C(=O)c2cc(NC(=O)Cn3cnnn3)ccc2O[C@H]1CN(C)Cc1ccc(C(=O)O)cc1,inactive
12,CCC1OC(=O)C(C)C(OC2CC(C)(OC)C(O)C(C)O2)C(C)C(OC2OC(C)CC(N(C)C)C2O)C(C)(O)CC(C)C(=O)C(C)C(O)C1(C)O (stereo not given),inactive
13,C[C@@H]1CCCCO[C@H](CN(C)S(=O)(=O)c2ccc(Cl)cc2)[C@@H](C)CN([C@@H](C)CO)C(=O)c2cc(NC(=O)CCC(F)(F)F)ccc2O1,inactive
14,C[C@H](CO)N1C[C@H](C)[C@@H](CN(C)C(=O)Nc2ccc(F)cc2)Oc2ccc(NC(=O)Nc3ccc(C(F)(F)F)cc3)cc2C1=O,inactive
15,COCC#Cc1ccc2c(c1)O[C@H](CN(C)S(=O)(=O)c1ccc(OC)cc1)[C@@H](C)CN([C@H](C)CO)S2(=O)=O,inactive
16,COc1ccc(S(=O)(=O)Nc2ccc3c(c2)CC(=O)N([C@@H](C)CO)C[C@@H](C)[C@@H](CN(C)S(C)(=O)=O)O3)cc1,inactive
17,C[C@H]1CN([C@@H](C)CO)S(=O)(=O)c2ccc(C#Cc3ccncc3)cc2O[C@H]1CN(C)C(=O)c1ccncc1,active
18,CN1CCN(CCCN2c3ccccc3Sc3ccc(C(F)(F)F)cc32)CC1.Cl.Cl,active
19,C[C@H](CO)N1C[C@H](C)[C@H](CN(C)Cc2ccncc2)Oc2ccc(NS(=O)(=O)c3ccccc3)cc2C1=O,inactive
20,C[C@@H]1CCCCO[C@@H](CN(C)Cc2ccc(Cl)c(Cl)c2)[C@H](C)CN([C@@H](C)CO)C(=O)c2cc(NC(=O)Cc3ccccc3)ccc2O1,active
21,Cc1noc(C)c1S(=O)(=O)Nc1ccc2c(c1)C(=O)N([C@@H](C)CO)C[C@H](C)[C@@H](CN(C)C(=O)NC1CCCCC1)O2,inactive
22,COc1ccc(S(=O)(=O)Nc2ccc3c(c2)CC(=O)N([C@H](C)CO)C[C@H](C)[C@@H](CN(C)Cc2ccc(Cl)c(Cl)c2)O3)cc1,inactive
23,C[C@H](CO)N1C[C@H](C)[C@H](CN(C)Cc2ccc(C(=O)Nc3ccccc3N)cc2)Oc2ccc(NC(=O)Nc3ccc4c(c3)OCO4)cc2C1=O,inactive

row,SMILES,cytotoxicity call
1,C[C@@H]1CCCCO[C@H](CN(C)C(=O)Nc2ccc(F)cc2)[C@@H](C)CN([C@@H](C)CO)C(=O)c2cc(NC(=O)NC3CCCCC3)ccc2O1,inactive
2,COc1ccc(NC(=O)N2C[C@@H](O)COC[C@@H]3O[C@H](CC(=O)NCc4ccccc4OC)CC[C@H]32)cc1,inactive
3,COc1ccc(CN(C)C[C@@H]2OCCCC[C@@H](C)Oc3ccc(NC(=O)Nc4cccc5ccccc45)cc3C(=O)N([C@@H](C)CO)C[C@@H]2C)cc1,inactive
4,O=C(C[C@H]1CC[C@@H]2[C@H](COC[C@@H](O)CN2S(=O)(=O)c2ccccc2)O1)N1CCOCC1,inactive
5,C[C@H](CO)N1C[C@H](C)[C@@H](CN(C)CC2CCCCC2)Oc2ccc(NC(=O)CCN3CCOCC3)cc2CC1=O,inactive
6,C[C@H]1CN([C@@H](C)CO)C(=O)c2cc(C#CC(C)(C)O)cnc2O[C@@H]1CN(C)C(=O)CN(C)C,inactive
7,COc1ccc(S(=O)(=O)N(C)C[C@H]2Oc3ccc(NC(=O)C4CC4)cc3C(=O)N([C@@H](C)CO)C[C@H]2C)cc1,inactive
8,C[C@@H]1CN([C@H](C)CO)C(=O)Cc2cc(NS(=O)(=O)c3ccc(Cl)cc3)ccc2O[C@@H]1CN(C)Cc1ccc(C(F)(F)F)cc1,inactive
9,C[C@@H]1CCCCO[C@@H](CN(C)CC2CCCCC2)[C@H](C)CN([C@@H](C)CO)C(=O)c2cc(NS(=O)(=O)c3ccc(F)cc3)ccc2O1,active
10,OCc1ccc(O)cc1,inactive
11,COc1cc2c(cc1OC)C1Cc3ccc(OC)c(OC)c3CN1CC2 (stereo not given),inactive
12,C[C@@H]1CN([C@@H](C)CO)S(=O)(=O)c2ccc(C#Cc3ccc(F)cc3)cc2O[C@H]1CN(C)S(C)(=O)=O,inactive
13,Cc1ccc(S(=O)(=O)Nc2ccc3c(c2)C(=O)N([C@H](C)CO)C[C@@H](C)[C@@H](CN(C)C(=O)c2ccccc2)OCCCC[C@@H](C)O3)cc1,inactive
14,COc1ccc(NC(=O)Nc2ccc3c(c2)C(=O)N([C@H](C)CO)C[C@H](C)[C@@H](CN(C)Cc2ccc(-c4ccccc4)cc2)O3)cc1,inactive
15,COCCCN(C[C@]1(O)CC[C@H]2C3=CC=C4C[C@@H](O)CC[C@]4(C)[C@@H]3CC[C@@]21C)C(=O)O[C@H]1C[C@@H](C)CC[C@@H]1C(C)C,inactive
16,Cc1ccc(S(=O)(=O)Nc2ccc3c(c2)C(=O)N([C@H](C)CO)C[C@H](C)[C@@H](CN(C)C(=O)Nc2cccc4ccccc24)OCCCC[C@@H](C)O3)cc1,inactive
17,C[C@@H]1CN([C@@H](C)CO)C(=O)c2cc(NC(=O)Nc3ccccc3)ccc2O[C@@H]1CN(C)Cc1ccc(Cl)c(Cl)c1,active
18,O=C(C[C@@H]1CC[C@H]2[C@@H](COC[C@@H](O)CN2C(=O)c2cccnc2)O1)NCC1CC1,inactive
19,CC(C)N1C[C@H](C)[C@@H](CN(C)Cc2ccc(Oc3ccccc3)cc2)Oc2c(NC(=O)C3CCN(C)CC3)cccc2C1=O,active
20,C[C@@H]1CCCCO[C@@H](CN(C)C(=O)Cc2ccccc2)[C@@H](C)CN([C@H](C)CO)C(=O)c2cc(NC(=O)Nc3ccc(F)cc3)ccc2O1,inactive
21,CC(C)(C)C(=O)Nc1c[nH]c(=O)[nH]c1=O,inactive
22,O=C(C[C@@H]1CC=CCC[C@@H](Cc2ccc(F)cc2)C(=O)OC[C@@H](Cc2c[nH]c3ccccc23)NC1=O)N[C@@H](CO)Cc1ccccc1,inactive
